The whole screen tested about 1,800 compounds, of which about 410 (23%) were called active. The list is a sample of the results. Potency and affinity values are given separately. A number with no mark means an inactive call. No rule for the calls is given here.
Test: Vero cell cytotoxicity, cytotoxicity control for flavivirus capping enzyme inhibitors (AID 588742)
Conditions: Vero cells viability, cytotoxicity counter-screen; series mostly up to 40 µM; viability: at the top concentration

| Compound | viability |
| --- | --- |
| O=C(O)c1ccc(/C=N/Nc2ccc(S(=O)(=O)N3CCCC3)cc2[N+](=O)[O-])cc1 | 91.7% |
| O=[N+]([O-])c1cc2c(cc1C=Nc1ccccc1)OCO2 | 102% |
| O=C1ON=C(c2ccccc2)/C1=C/c1ccc(-c2ccccc2[N+](=O)[O-])o1 | 96.9% [at 20 µM] |
| Cc1ccc2nsnc2c1S(=O)(=O)N(CCO)Cc1cc2cc3c(cc2[nH]c1=O)OCCO3 | 102% |
| COc1cccc(/C=C2/C(=O)NN(c3ccc(F)cc3)C2=O)c1 | 90.1% |
| CCC(C)NC(=O)Cc1ccc(-c2ccccc2)cc1 (configuration not stated) | 91.8% |
| CC1=NN(c2nc(-c3ccc(Cl)cc3)cs2)C(=O)C1 | 87.3% |
| CCCC(=Nc1ccc(N)cc1)C1=C(O)C(C(=O)OC)C(C)(C)CC1=O (configuration not stated) | 101% |
| O=C1C(O)=C(O)C(=O)c2ccccc21 | 90.9% |
| COC(=O)c1ccc(-c2ccc(C(c3c(C)[nH][nH]c3=O)c3c(C)[nH][nH]c3=O)o2)cc1 | 94.6% |
| O=C(Nc1cccc(Oc2ccc(C(=O)O)c(C(=O)O)c2)c1)c1ccc(-c2ccccc2)cc1 | 106% |
| CC1CCC(C(C)C)C2=C1C(C#N)(C#N)C(C#N)(C#N)C(c1ccccc1)N2 (configuration not stated) | 87.7% |
| CC1(C)CC(=O)C(=Cc2cn(CCC#N)nc2-c2ccc(Cl)cc2)C(=O)C1 | 99.2% |
| Cc1ccc(-c2nn(-c3ccccc3)cc2/C=C2\SC(=S)N(CC(=O)O)C2=O)cc1 | 82.5% |
| O=C(Nc1ccc(Cl)cc1)C1c2cccc[n+]2CC(=O)N1Cc1ccc2c(c1)OCO2 (configuration not stated) | 96.9% |
| CCOc1cc(Br)cc(C(c2c(C(=O)O)[nH]c3ccccc23)c2c(C(=O)O)[nH]c3ccccc23)c1O | 98.4% |
| Cc1nn(-c2ccccc2)c2c1C(c1cccs1)C(C#N)=C(N)O2 (configuration not stated) | 93.6% |
| Cc1ccc(CCNC(=O)C2CCN(S(=O)(=O)N3CCCCC3)CC2)cc1 | 98.7% |
| O=[N+]([O-])c1ccccc1-c1ccc(C(=S)N2CCCC2)o1 | 85.2% |
| O=[N+]([O-])c1ccccc1-c1ccc(C(=S)N2CCCCC2)o1 | 86.6% |
| O=C1NN(c2ccccc2)C(=O)/C1=C/c1ccc(-c2ccc(Cl)c(C(=O)O)c2)o1 | 101% |
| O=C(O)c1ccc(Cn2cc(/C=C\[N+](=O)[O-])c3ccccc32)o1 | 87.8% |
| COc1cc(-c2cccs2)cc(=O)c2c(C)oc(C)c12 | 111% |
| CCOc1ccc(/C=C2\SC(=S)N(CCC(=O)Nc3ccccc3C(=O)O)C2=O)cc1 | 103% |
| COc1ccc(C(=O)Nc2cc(C(=O)c3ccccc3)c(C)oc2=O)cc1 | 90.6% |
| Cc1oc(=O)c(NC(=O)c2ccccc2)cc1C(=O)c1ccccc1 | 89.3% |

| Compound | viability |
| --- | --- |
| Cc1ccc(C(=O)c2coc3c2C(=O)C(=O)c2ccccc2-3)cc1 | 87.2% |
| O=C(COc1cccc2ccccc12)Nc1cc(Cl)ccc1C(=O)O | 92.5% |
| O=C1Nc2ccc(F)cc2C12Nc1ccccc1-c1nnc(SCc3ccccc3F)nc1O2 (configuration not stated) | 95.3% |
| CC1=NOC(=O)/C1=C\c1ccc(-c2ccc(Br)cc2C(=O)O)o1 | 96.7% |
| CCOC(=O)c1c(-c2ccc(C)c(C)c2)csc1NC(=O)C1CC=CCC1C(=O)O (configuration not stated) | 99.5% |
| COC(=O)COc1ccc(C2Nc3c(Cl)ccc(C(=O)O)c3C3C=CCC32)cc1 (configuration not stated) | 95.6% |
| N#C/C(=C(/O)CSc1ccccc1C(=O)O)c1nc2ccccc2s1 | 96% |
| COc1ccc(CC(=O)NCc2ccc3c(c2)cc(C)n3C)cc1 | 106% |
| CC1=NN(c2nc(-c3ccc(F)cc3)cs2)C(=O)C1 | 96.5% |
| CCC(C(=O)O)N1C(=O)/C(=C/C(C)=C/c2ccccc2)SC1=S (configuration not stated) | 98.2% |
| CC(=O)Nc1ccc2nc(N)sc2c1 | 96.5% |
| COc1ccc(NCC(=O)N/N=C2\CCc3ccccc32)cc1 | 102% |
| CCOC(=O)c1c(N)sc2c1CCS(=O)(=O)C2 | 99.7% |
| CCOC(=O)c1c(N)sc(=S)c2c1CCC2 | 94.8% |
| CCCCC1=CC2=C(c3ccco3)C(=O)C(C)(OC(=O)c3ccc(OC)cc3)C(=O)C2=CN1C1CC1 (configuration not stated) | 90.4% |
| CC1=NOC(=O)/C1=C/c1ccc2c(c1)OCO2 | 99.9% |
| CC(=O)c1ccc(NC(=O)CSc2nnc(-c3ccco3)c(-c3ccco3)n2)cc1 | 88.2% |
| Nc1c(C(=O)O)sc2nc(-c3ccccc3)cc(-c3ccc(Cl)cc3)c12 | 108% |
| CCOC(=O)C1=C(O)/C(=C\c2ccc(CNC(=O)C(=O)Nc3ccccc3)o2)N=C1C | 105% |
| COc1c(OC(C)=O)ccc(/C=N\NC(=O)c2ccc(Br)cc2)c1[N+](=O)[O-] | 92.1% |
| O=C(O/N=C1\CCCCC1c1ccc([N+](=O)[O-])cc1[N+](=O)[O-])c1c(F)cccc1F (configuration not stated) | 98.9% |
| O=C(O)c1cc(/C=C/C(=O)c2cc(F)ccc2O)c2c(c1)COCO2 | 95% |
| Cc1cc(S(=O)(=O)ON2C(=O)c3ccccc3C2=O)ccc1F | 105% |
| Cc1cc(N2C(=O)C(O)=C(C(=O)c3ccco3)C2c2cccc(Oc3ccccc3)c2)no1 (configuration not stated) | 95.3% |
| CCCCC1=CC2=CC(=O)C(C)(OC(=O)CC)C(=O)C2=CN1Cc1ccc(OC)cc1 (configuration not stated) | 101% |
| O=C1C=CC2=C3c4cc(O)c(O)cc4CC3(O)COC2=C1O (configuration not stated) | 93.7% |

| Compound | viability |
| --- | --- |
| CCOC(=O)C1(C)/C(=N/Nc2cccc(Cl)c2)C(=O)C(=O)N1c1ccccc1 (configuration not stated) | 99.2% |
| N=C1/C(=C\c2ccc(OC(=O)c3ccc(F)cc3)cc2)C(=O)N=C2SC(N3CCOCC3)=NN12 | 85.6% |
| O=C(N/N=C/C(Cl)=C/c1ccc([N+](=O)[O-])cc1)C(=O)Nc1ccccc1C(=O)O | 90.8% |
| O=C(O)CCCCCN1C(=O)C(O)=C(C(=O)/C=C/c2ccccc2)C1c1ccccc1[N+](=O)[O-] (configuration not stated) | 103% |
| O=C(CCN1C(=O)/C(=C/c2ccccc2Cl)SC1=S)Nc1ccccc1C(=O)O | 103% |
| Oc1cc(-n2cccn2)c(O)cc1-n1cccn1 | 106% |
| CC(=O)Nc1ccc(NC(=O)CC2Nc3cccc4cccc(c34)NC2=O)cc1 (configuration not stated) | 92.3% |
| COc1ccc(C2C=C(c3ccc(F)cc3)NC(=S)N2)cc1OC (configuration not stated) | 95.2% |
| COC(=O)CCC(=O)OC1(C)C(=O)C2=CN(c3ccccc3)C(c3ccc(OC)cc3)=CC2=C(Br)C1=O (configuration not stated) | 111% |
| O=c1[nH]c(/C=C/c2ccc(Cl)cc2Cl)c([N+](=O)[O-])c(=O)[nH]1 | 105% |
| CC1CCc2c(sc(N)c2C(N)=O)C1 (configuration not stated) | 100% |
| NC(=S)NNc1cccc2cccnc12 | 86.7% |
| O=c1cccccc1NCc1ccccc1 | 104% |
| CCC(C)c1ccc(NC(=O)Nc2cccnc2)cc1 (configuration not stated) | 92.2% |
| CCOc1ccc(Nc2ccc(N)c(S(=O)(=O)O)c2)cc1 | 104% |
| Oc1ccc(NCc2ccc(OCc3ccccc3)cc2)cc1 | 102% |
| CN(C(=S)Nc1cccnc1)c1ccc(O)cc1 | 108% |
| O=C1C=C(Nc2ccccc2C(=O)O)c2ccccc2C1=O | 93.8% |
| C#CCOc1c(/C=C\c2nc(O)c([N+](=O)[O-])c(=O)[nH]2)cc(Br)cc1OC | 99.6% |
| COC(=O)c1ccc(NC(=O)CCc2nnc3ccc(NCc4ccco4)nn23)cc1 | 88.7% |
| COc1ccc(OC)c(/C=C/c2c([N+](=O)[O-])c(=O)n(C)c(=O)n2C)c1 | 100% |
| CC1(OC(=O)CCc2ccccc2)C(=O)C=C2C=C(c3ccc(C#N)cc3)N(C3CCCC3)C=C2C1=O (configuration not stated) | 107% |
| O=C1/C(=C\c2ccc(-c3ccccc3[N+](=O)[O-])o2)C(c2ccccc2)=NN1c1ccccc1 | 86.9% |
| CCn1c(CSc2nnc3ccccn23)nc2cc(C(=O)O)ccc21 | 97.8% |
| O=C(O)C1=CC[C@@H](c2ccc(Cl)cc2)N(S(=O)(=O)c2ccc(Cl)cc2)[C@H]1c1cccc(Cl)c1 | 87.2% |
| Cc1ccc(C)c(S(=O)(=O)ON2C(=O)c3ccccc3C2=O)c1 | 109% |

| Compound | viability |
| --- | --- |
| COc1ccccc1CNC(=S)Nc1ccc(S(N)(=O)=O)cc1 | 92.7% |
| Cc1ccc(Nc2ccc(N)cc2S(=O)(=O)O)cc1 | 85% |
| CCOC(=O)c1c(-c2cccc(C)c2)csc1NC(=O)C1CC=CCC1C(=O)O (configuration not stated) | 108% |
| Cc1ccc(C(=O)Nc2ccccc2C(=O)O)cc1S(=O)(=O)Nc1ccc(Br)cc1 | 101% |
| COC(=O)c1ccc(N2NC(=O)/C(=C/c3ccc(-c4ccc(Cl)c(C(=O)O)c4)o3)C2=O)cc1 | 93.8% |
| CC1(OC(=O)C2CCCC2)C(=O)C=C2C=C(c3ccsc3)N(CCc3ccccn3)C=C2C1=O (configuration not stated) | 97.4% |
| CSc1nsc2nc(=O)c(/C=C3\C=Nc4ccccc43)c(N)n12 | 89.2% |
| CC1=NN(Cc2ccccc2)C(=O)C1C(c1ccc(Cl)cc1)C(C#N)C#N (configuration not stated) | 82.8% |
| Cc1ccc(NC(=O)c2cccc(C(=O)Nc3ccc(C)cc3C(=O)O)c2)c(C(=O)O)c1 | 95.8% |
| Cc1ccc(F)c(NC(=O)/C(C#N)=C(\O)c2ccc(C(C)(C)C)cc2)c1 | 94.3% |
| Cn1c(=O)c2[nH]c(-c3ccccc3)c(O)c2n(C)c1=O | 105% |
| O=C(O)COc1ccc(/C=C/C(=O)c2ccc(C3CCCCC3)cc2)cc1 | 90.6% |
| O=C(O)c1ccc2c(c1)C(=O)N(c1ccc(/C=C/C(=O)c3ccccc3)cc1)C2=O | 110% |
| C#CCOc1c(Br)cc(/C=C2/C(=O)ON=C2C)cc1OC | 92.8% |
| CC(C(=O)Nc1ccc(O)cc1C(=O)O)N1C(=O)/C(=C\c2cccs2)SC1=S (configuration not stated) | 95.8% |
| O=C1CC2CCCN2C=C1I (configuration not stated) | 94.8% |
| c1cc2c(cc1CNc1ccc(N3CCOCC3)cc1)OCO2 | 101% |
| Cc1ccc(-c2cc(C(=O)O)c3cc(Br)ccc3n2)o1 | 92.2% |
| Cc1ccnc(NCc2ccccc2O)c1 | 101% |
| Cc1ccc(N2C(=O)C(Cl)=C(N3CCN(C)CC3)C2=O)c(C)c1 | 102% |
| O=C1C(Cl)=C(N2CCCCC2)C(=O)N1c1ccccc1 | 94.3% |
| CN1CCN(C2=C(Cl)C(=O)N(c3ccc(Cl)c(Cl)c3)C2=O)CC1 | 106% |
| O=C1C(Cl)=C(N2CCCC2)C(=O)N1c1ccccc1F | 104% |
| CCCCNC(=O)c1ccc2nc(-c3ccco3)c(-c3ccco3)nc2c1 | 96% |

Source: PubChem BioAssay AID588742 (Southern Research Specialized Biocontainment Screening …, 2011)
